The assay concerns the target T1, BATF3;JUNB (human;human, UniProt Q9NR55;P17275 1-127;148-347, |).
T1 sequence 1: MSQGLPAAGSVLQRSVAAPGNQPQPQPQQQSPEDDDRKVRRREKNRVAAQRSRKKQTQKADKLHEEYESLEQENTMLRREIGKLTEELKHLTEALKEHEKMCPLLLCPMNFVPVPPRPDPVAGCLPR
T1 sequence 2: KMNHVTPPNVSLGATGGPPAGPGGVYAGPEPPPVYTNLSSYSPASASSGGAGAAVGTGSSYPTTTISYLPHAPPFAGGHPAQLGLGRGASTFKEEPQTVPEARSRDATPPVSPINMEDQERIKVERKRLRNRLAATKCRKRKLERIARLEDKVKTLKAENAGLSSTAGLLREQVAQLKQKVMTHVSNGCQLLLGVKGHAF
As to the kind of experiment: Spec-seq (EMSA and sequencing of bound and unbound bands); 100 nM BATFx-JUNB, 1 uM dsDNA library, 50 mM K acetate, 20 mM Tris-acetate, 10 mM Mg acetate, 100 ug/ml BSA, pH 7.9, 10% glycerol, 30 min on ice; native 9% PAGE at 4 C; low values mean tight binding. The conditions noted are these: protein: recombinant;recombinant; tags: N-terminal mCherry-TEV, cleaved off;C-terminal 6His; copies: 1;1; dsDNA, one strand shown. A digest of the protocol: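 The protein, at 100 nM, was incubated with 1 μM double-stranded degenerate DNA library for 30 min on ice in NEB Cutsmart buffer with 10% glycerol, then resolved by native 9% PAGE at 4 °C. Excised bound and unbound bands were PCR-barcoded and Illumina-sequenced, and each sequence's relative binding energy in kT is −ln of its bound/unbound read-count ratio.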
A general note: A gel shift assay detects complexes by their altered migration in electrophoresis.
Consider “GATAGTCTCATTTTCACCCCGTGAAATGACACAATTGTTCCATTACAGTATCTGT”, for which the binding signal was -0.063 kT. As for “GATAGTCTCATTTTCACCCCGTGAAATGAGTGAGTTGTTCCATTACAGTATCTGT”, the binding signal was determined as 0.377 kT.

Regarding “GATAGTCTCATTTTCACCCCGTGAAATGATTCATTTGTTCCATTACAGTATCTGT”, the binding signal is -0.839 kT. To “GATAGTCTCATTTTCACCCCGTGAAATGAGTAATTTGTTCCATTACAGTATCTGT” belongs -0.208 kT. For the sequence “GATAGTCTCATTTTCACCCCGTGAAATAAGTCATTTGTTCCATTACAGTATCTGT”, the binding signal was -0.202 kT. With “GATAGTCTCATTTTCACCCCGTGAAATGAGTGATTTGTTCCATTACAGTATCTGT”, the binding signal turned out to be 0.444 kT. To “GATAGTCTCATTTTCACCCCGTGAAATGAGTCGATTGTTCCATTACAGTATCTGT” belongs 0.391 kT. Consider “GATAGTCTCATTTTCACCCCGTGAAATGACTGATTTGTTCCATTACAGTATCTGT”, for which the binding signal was determined as 0.106 kT. For the sequence “GATAGTCTCATTTTCACCCCGTGAAATGAAGTCATTGTTCCATTACAGTATCTGT”, the binding signal was -0.997 kT. Turning to “GATAGTCTCATTTTCACCCCGTGAAATGGCGTCATTGTTCCATTACAGTATCTGT”, the binding signal was -1.11 kT. “GATAGTCTCATTTTCACCCCGTGAAACTCAGTCATTGTTCCATTACAGTATCTGT”: the binding signal turned out to be 0.0164 kT. “GATAGTCTCATTTTCACCCCGTGAAATGAGCCAATTGTTCCATTACAGTATCTGT”: the binding signal came to 0.829 kT. On to “GATAGTCTCATTTTCACCCCGTGAAATGACGCATTTGTTCCATTACAGTATCTGT”, for which the binding signal is -0.479 kT. For the sequence “GATAGTCTCATTTTCACCCCGTGAAATGTCGTCATTGTTCCATTACAGTATCTGT”, the binding signal is -0.976 kT. As for “GATAGTCTCATTTTCACCCCGTGAAATTGAGTCATTGTTCCATTACAGTATCTGT”, the binding signal was -1.45 kT.

Source of the values: PMC5869772, “Quantitative profiling of BATF family proteins/JUNB/IRF hetero-trimers using Spec-seq”.
